Data: publication PMC11574364

Assays:
Test in all cases: protein domain microarray probed with biotinylated miRNA; Domain array: 20 mM Tris-HCl pH 7.4, 200 mM KCl, 0.2 mM EDTA, 0.05% NP40, 2 ug/ul heparin, overnight 4 C. ORF array: PBS pH 7.0 with RNase inhibitor, 100 ng RNA; high values mean tight binding
Conditions in all cases: ssRNA
[1] = target: Musashi-1 (Homo sapiens, UniProt O43347)
[2] = target: FIR (Homo sapiens, UniProt Q9UHX1)
[3] = target: HNRNPCP5 (Homo sapiens, UniProt B2RXH8)
[4] = target: T1, hnRNP-F (Homo sapiens, UniProt P52597)
T1 sequence: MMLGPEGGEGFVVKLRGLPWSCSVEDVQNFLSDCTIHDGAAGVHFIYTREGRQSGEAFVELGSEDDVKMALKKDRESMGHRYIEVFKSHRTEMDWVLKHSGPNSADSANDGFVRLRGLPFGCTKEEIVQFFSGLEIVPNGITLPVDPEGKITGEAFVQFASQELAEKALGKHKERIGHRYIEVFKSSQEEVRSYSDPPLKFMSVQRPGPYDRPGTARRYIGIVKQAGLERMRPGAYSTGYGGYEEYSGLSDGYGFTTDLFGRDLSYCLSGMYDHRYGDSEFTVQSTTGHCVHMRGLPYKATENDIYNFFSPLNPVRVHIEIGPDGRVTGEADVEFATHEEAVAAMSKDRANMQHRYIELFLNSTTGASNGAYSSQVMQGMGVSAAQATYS

[5] = target: IGF2BP1 (Homo sapiens, UniProt Q9NZI8)
Chain of IGF2BP1 (Q9NZI8 1-176): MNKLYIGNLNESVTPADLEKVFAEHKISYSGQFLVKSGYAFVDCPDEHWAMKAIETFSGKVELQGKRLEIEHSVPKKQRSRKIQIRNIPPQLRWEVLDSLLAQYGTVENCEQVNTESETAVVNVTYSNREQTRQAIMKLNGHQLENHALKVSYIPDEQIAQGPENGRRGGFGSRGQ

[6] = target: T2, GRSF1 (Homo sapiens, UniProt Q12849)
T2 sequence: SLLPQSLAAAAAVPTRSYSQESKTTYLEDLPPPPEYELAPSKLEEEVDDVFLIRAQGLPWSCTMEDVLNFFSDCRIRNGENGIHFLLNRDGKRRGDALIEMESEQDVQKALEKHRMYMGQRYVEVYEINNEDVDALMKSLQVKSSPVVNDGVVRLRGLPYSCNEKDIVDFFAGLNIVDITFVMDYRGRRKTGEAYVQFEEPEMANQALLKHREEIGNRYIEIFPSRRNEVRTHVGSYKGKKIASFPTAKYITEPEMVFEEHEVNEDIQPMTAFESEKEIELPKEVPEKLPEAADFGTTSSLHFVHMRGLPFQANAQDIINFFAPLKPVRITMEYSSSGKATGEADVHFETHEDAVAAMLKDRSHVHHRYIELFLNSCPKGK

[7] = target: hnRNP-I(3-4) (Homo sapiens, UniProt P26599)
Chain of hnRNP-I(3-4) (P26599 346-557): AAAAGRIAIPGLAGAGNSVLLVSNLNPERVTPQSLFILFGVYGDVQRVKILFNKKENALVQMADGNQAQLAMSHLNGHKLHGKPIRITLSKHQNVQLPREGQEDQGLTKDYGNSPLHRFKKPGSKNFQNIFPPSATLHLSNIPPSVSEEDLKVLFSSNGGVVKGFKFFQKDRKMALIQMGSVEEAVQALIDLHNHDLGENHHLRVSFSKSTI

[8] = target: T3, ENOX2 (Homo sapiens, UniProt Q16206)
T3 sequence: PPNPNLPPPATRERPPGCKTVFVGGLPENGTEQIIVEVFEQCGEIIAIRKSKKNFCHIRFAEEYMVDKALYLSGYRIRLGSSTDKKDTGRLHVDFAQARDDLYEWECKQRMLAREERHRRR

[9] = target: T4, TAT-SF1 (Homo sapiens, UniProt O43719)
T4 sequence: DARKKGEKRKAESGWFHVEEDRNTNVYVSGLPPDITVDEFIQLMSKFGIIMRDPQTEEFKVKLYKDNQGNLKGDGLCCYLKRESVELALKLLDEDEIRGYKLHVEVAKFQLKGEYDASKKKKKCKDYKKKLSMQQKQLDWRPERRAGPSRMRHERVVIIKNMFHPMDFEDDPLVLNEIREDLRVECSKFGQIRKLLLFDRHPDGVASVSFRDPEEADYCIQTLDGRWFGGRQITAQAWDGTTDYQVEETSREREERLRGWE

[10] = target: T5, AKAP1 (Homo sapiens, UniProt Q92667)
T5 sequence: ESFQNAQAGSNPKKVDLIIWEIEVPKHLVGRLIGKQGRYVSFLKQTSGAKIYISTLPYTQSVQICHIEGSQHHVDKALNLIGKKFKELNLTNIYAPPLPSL

Chain of Musashi-1 (O43347 1-203): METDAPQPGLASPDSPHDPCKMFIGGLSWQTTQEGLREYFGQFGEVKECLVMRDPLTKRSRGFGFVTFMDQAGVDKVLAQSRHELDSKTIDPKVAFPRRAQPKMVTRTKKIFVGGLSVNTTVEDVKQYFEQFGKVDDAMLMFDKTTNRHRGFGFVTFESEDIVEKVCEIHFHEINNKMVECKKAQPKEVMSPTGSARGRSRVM
Chain of HNRNPCP5 (B2RXH8 1-110): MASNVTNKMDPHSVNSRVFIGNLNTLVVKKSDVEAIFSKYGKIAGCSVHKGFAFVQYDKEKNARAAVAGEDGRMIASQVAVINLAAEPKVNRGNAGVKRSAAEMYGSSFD
Chain of FIR (Q9UHX1 110-559): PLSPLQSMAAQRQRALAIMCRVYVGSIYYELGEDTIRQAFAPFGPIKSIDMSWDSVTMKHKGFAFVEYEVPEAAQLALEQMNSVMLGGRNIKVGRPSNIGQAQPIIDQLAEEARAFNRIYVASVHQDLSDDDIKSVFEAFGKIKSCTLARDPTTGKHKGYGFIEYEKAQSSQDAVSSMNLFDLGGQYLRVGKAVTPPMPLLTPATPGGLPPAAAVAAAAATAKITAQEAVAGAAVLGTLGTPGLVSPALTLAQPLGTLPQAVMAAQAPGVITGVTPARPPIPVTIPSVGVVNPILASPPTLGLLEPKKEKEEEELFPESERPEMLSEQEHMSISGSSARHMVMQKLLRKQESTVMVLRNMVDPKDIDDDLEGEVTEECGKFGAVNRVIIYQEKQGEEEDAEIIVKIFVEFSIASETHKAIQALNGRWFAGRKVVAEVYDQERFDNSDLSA

Sequence	binding signal [1] [fluorescence intensity]	binding signal [2] [fluorescence intensity]	binding signal [3] [fluorescence intensity]	binding signal [4] [fluorescence intensity]	binding signal [5] [fluorescence intensity]	binding signal [6] [fluorescence intensity]	binding signal [7] [fluorescence intensity]	binding signal [8] [fluorescence intensity]	binding signal [9] [fluorescence intensity]	binding signal [10] [fluorescence intensity]
UGAGGUAGUAGGUUGUAUGGUU	2400 ± 10.1	1510 ± 21.2	65.5 ± 1.7	953.1 ± 0.948	43 ± 9.13	2945 ± 11.9	934 ± 43.3	74.91 ± 0.417	116 ± 5.61	102 ± 9.24
UGAGGUAGUAGGUUGUAUAGUU	1480 ± 17	717 ± 15	24.6 ± 1.06	624 ± 22.5	26.3 ± 0.771	1790 ± 23.3	323 ± 28.7	20.7 ± 2.55	33.2 ± 1.48	
AGAGGUAGUAGGUUGCAUAGUU	3624 ± 8.34	939 ± 116	48 ± 3.14	2388 ± 13.7	35.9 ± 7.28	4990 ± 87.4	786.56 ± 0.269	77.1 ± 15.4	125.2 ± 1.17	91.72 ± 0.827
UAGCUUAUCAGACUGAUGUUGA	156 ± 11	1240 ± 132	23.4 ± 0.714	25.7 ± 1.8	23 ± 0.714	39.7 ± 8.15	230 ± 15.3			
CAGUGCAAUGAUGAAAGGGCAU	1460 ± 30.9	384 ± 26.4	42.4 ± 3.23	1670 ± 29.4	32.4 ± 2.43	2340 ± 154	401.7 ± 2.43	54.1 ± 16.7	90 ± 1.75	47.9 ± 2.28
UGAGGUAGUAGGUUGUGUGGUU	1830 ± 23.3	1610 ± 121	93.8 ± 2.53	1210 ± 41.5	47.9 ± 7.33	2120 ± 63.5	945.75 ± 0.764	118 ± 1.51	184.1 ± 0.318	202 ± 12.1
